From the supplement of paper PMC3342239
Where a name gives a salt, the structure may show the parent alone.

Each compound was assayed on Saccharomyces cerevisiae (assay: fraction of cells in G1 phase (DNA content, flow cytometry); higher = more cells with unreplicated DNA (G1 delay)). Conditions: temperature: 30 C; YPD; JTY2953 pdr5 snq2 (sensitized); drug added to: cultures diluted from stationary phase; 6-7 h.
In short: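 Library drugs were added to S. cerevisiae in YPD at 30°C, with fixation after 6–7 h for sensitized JTY2953 diluted 1∶200 from overnight and given a final 20 µg/ml, 6 h for dividing JTY2953, and 4.33 h for BY4741. Ethanol-fixed cells stained with SYTOX Green were read by flow cytometry, 10,000 events each. The G1 fraction is the ratio of the Dean-Jett-Fox G1 peak area to the G1 plus G2/M areas.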

SMILES	fraction of cells in G1 phase
CNS(=O)(=O)Cc1ccc2[nH]cc(CCN(C)C)c2c1 [Sumatriptan Succinate] (48.368 µM)	0.457
CCC(NC(C)C)C(O)c1ccc(O)c2[nH]c(=O)ccc12 (stereo not drawn) [Procaterol hcl] (68.8787 µM)	0.526
CCOC(=O)[C@H](CCc1ccccc1)N[C@@H](C)C(=O)N1[C@H](C(=O)O)C[C@@H]2CCC[C@@H]21 [Ramipril] (48.0167 µM)	0.482
COCCOC(=O)C1=C(C)NC(C)=C(C(=O)OC/C=C/c2ccccc2)C1c1cccc([N+](=O)[O-])c1 (stereo not drawn) [Cilnidipine] (40.6064 µM)	0.494
CC1(C)O[C@@H]2C[C@H]3[C@@H]4C[C@H](F)C5=CC(=O)C=C[C@]5(C)[C@@]4(F)[C@@H](O)C[C@]3(C)[C@]2(C(=O)CO)O1 [Fluocinolone acetonide] (44.1989 µM)	0.48
O=C(O)c1cccnc1Nc1cccc(C(F)(F)F)c1 [Niflumic acid] (70.8657 µM)	0.505
CC[C@]1(O)C[C@H]2CN(CCc3c([nH]c4ccccc34)[C@@](C(=O)OC)(c3cc4c(cc3OC)N(C=O)[C@H]3[C@@](O)(C(=O)OC)[C@H](OC(C)=O)[C@]5(CC)C=CCN6CC[C@]43[C@@H]65)C2)C1 [Vincristine sulfate] (24.243 µM)	0.481
COc1ccc(C2CNC(=O)C2)cc1OC1CCCC1 (stereo not drawn) [Rolipram] (72.6347 µM)	0.497
Cc1ccc(N(CC2=NCCN2)c2cccc(O)c2)cc1 [PhentolamineHCl] (62.9327 µM)	0.505
OCCOCCN1CCN(C2=Nc3ccccc3Sc3ccccc32)CC1 [Quetiapine fumarate] (22.6473 µM)	0.499
COC(=O)Nc1nc2cc(C(=O)c3ccccc3)ccc2[nH]1 [Mebendazol] (67.7277 µM)	0.352
O=C(O)c1cn(C2CC2)c2cc(N3CCNCC3)c(F)cc2c1=O [Ciprofloxacin] (60.3592 µM)	0.461
COC(=O)[C@@H]1[C@H]2C[C@H]3c4[nH]c5ccccc5c4CCN3C[C@@H]2CC[C@@H]1O [Yohimbine HCl] (51.164 µM)	0.524
CC1(C)S[C@@H]2[C@H](NC(=O)[C@H](N)c3ccc(O)cc3)C(=O)N2[C@H]1C(=O)O [Amoxicillin] (54.7345 µM)	0.457
Cc1cnc(C(=O)NCCc2ccc(S(=O)(=O)NC(=O)NC3CCCCC3)cc2)cn1 [Glipizide] (44.8889 µM)	0.577
COC(=O)C1=C(C)NC(C)=C(C(=O)OC)C1c1ccccc1[N+](=O)[O-] [Nifedipine] (57.7463 µM)	0.551
CC(C)[C@H](N)C(=O)OCCOCn1cnc2c(=O)nc(N)[nH]c21 [Valaciclovir] (61.6633 µM)	0.465
COc1ccc(CCN(C)CCCC(C#N)(c2ccc(OC)c(OC)c2)C(C)C)cc1OC (stereo not drawn) [Verapamil] (40.7249 µM)	0.507
O=C1CN2Cc3c(ccc(Cl)c3Cl)N=C2N1 [Anagrelide] (78.0967 µM)	0.469

SMILES	fraction of cells in G1 phase
CCOC(=O)c1ncn2c1CN(C)C(=O)c1cc(F)ccc1-2 [Flumazenil] (65.9423 µM)	0.507
COC(=O)C1=C(C)NC(C)=C(C(=O)OCCN(C)Cc2ccccc2)C1c1cccc([N+](=O)[O-])c1 (stereo not drawn) [Nicardipine] (38.7597 µM)	0.5
COc1cc(C(=O)OCCCN2CCCN(CCCOC(=O)c3cc(OC)c(OC)c(OC)c3)CC2)cc(OC)c1OC [Dilazep] (33.074 µM)	0.47
CC(COc1ccccc1)N(CCCl)Cc1ccccc1 (stereo not drawn) [Phenoxybenzamine HCl] (58.7717 µM)	0.514
CS(=O)(=O)CCNCc1ccc(-c2ccc3ncnc(Nc4ccc(OCc5cccc(F)c5)c(Cl)c4)c3c2)o1 [Lapatinib] (34.4192 µM)	0.565
CN(C)CCOC(c1ccccc1)c1ccccc1 [Diphenhydramine HCl] (78.3199 µM)	0.446
O=P(O)(O)C(O)(Cn1ccnc1)P(=O)(O)O [Zoledronic acid] (73.5045 µM)	0.486
CN(C)CC/C=C1/c2ccccc2COc2ccc(CC(=O)O)cc21 [Olopatadine] (59.2729 µM)	0.431
C[C@H](CCC(=O)NCCS(=O)(=O)O)[C@H]1CC[C@H]2[C@@H]3[C@H](O)C[C@@H]4C[C@H](O)CC[C@]4(C)[C@H]3C[C@H](O)[C@]12C [Taurocholic acid, sodium salt hydrate] (38.7811 µM)	0.491
C1COC(NC(C2CC2)C2CC2)=N1 [Rilmenidine hemifumarate] (110.956 µM)	0.483
CCCCCN(CCCCC)C(=O)C(CCC(=O)O)NC(=O)c1ccc(Cl)c(Cl)c1 (stereo not drawn) [Lorglumide] (43.5334 µM)	0.482
C[C@@H](O)[C@H]1C(=O)N2C(C(=O)O)=C(SCCNC=N)C[C@H]12 [Imipenem] (66.8112 µM)	0.486
CN(Cc1cc(Br)cc(Br)c1N)C1CCCCC1 [Bromhexine HCl] (53.1721 µM)	0.466
Cc1cnc(NC(=O)C2=C(O)c3ccccc3S(=O)(=O)N2C)s1 [Meloxicam] (56.9143 µM)	0.501
CC1=Nc2ccc(Cl)cc2S(=O)(=O)N1 [Diazoxide] (86.7024 µM)	0.516
CCC1(c2ccccc2)NC(=O)N(C)C1=O (stereo not drawn) [Mephenytoin] (91.6348 µM)	0.522
NCCC(O)(P(=O)(O)O)P(=O)(O)O [Pamidronic acid] (85.0806 µM)	0.476
CN[C@@H]1[C@@H](O[C@H]2O[C@H](CO)[C@@H](N)[C@H](O)[C@H]2O)OC2C[C@@H](N)[C@@H](O[C@H]3[C@H](O)[C@@H](O)[C@H](N)C[C@@H]3N)OC2[C@@H]1O (stereo partly drawn) [Apramycin] (37.0653 µM)	0.449
COc1ccc2cc([C@H](C)C(=O)O)ccc2c1 [Naproxen] (86.8561 µM)	0.514
